Experimental data taken from PubChem BioAssay AID376 (PDSP, 2006).
Screen size: about 2,000 compounds; about 250 (12%) were called active. Many of the other results were omitted from the sample, so actives are more common in it than they were. A number with no mark means an inactive call. No stated cut-off is given here; in the data, active means hERG blockade below about -20% or above about 20%; inactive means in between.

These molecules were tested against Voltage-gated inwardly rectifying potassium channel KCNH2 (Homo sapiens) (UniProt Q12809) (assay: KCNH2 potassium channel function modulators, cell-based (AID 376;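 further: 0% = buffer alone and 100% = reference blocker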)). Details: hERG-expressing cells, channel activity single-concentration screen; concentration not given here.
Chain of Voltage-gated inwardly rectifying potassium channel KCNH2 (Homo sapiens) (Q12809 whole entry, looked up): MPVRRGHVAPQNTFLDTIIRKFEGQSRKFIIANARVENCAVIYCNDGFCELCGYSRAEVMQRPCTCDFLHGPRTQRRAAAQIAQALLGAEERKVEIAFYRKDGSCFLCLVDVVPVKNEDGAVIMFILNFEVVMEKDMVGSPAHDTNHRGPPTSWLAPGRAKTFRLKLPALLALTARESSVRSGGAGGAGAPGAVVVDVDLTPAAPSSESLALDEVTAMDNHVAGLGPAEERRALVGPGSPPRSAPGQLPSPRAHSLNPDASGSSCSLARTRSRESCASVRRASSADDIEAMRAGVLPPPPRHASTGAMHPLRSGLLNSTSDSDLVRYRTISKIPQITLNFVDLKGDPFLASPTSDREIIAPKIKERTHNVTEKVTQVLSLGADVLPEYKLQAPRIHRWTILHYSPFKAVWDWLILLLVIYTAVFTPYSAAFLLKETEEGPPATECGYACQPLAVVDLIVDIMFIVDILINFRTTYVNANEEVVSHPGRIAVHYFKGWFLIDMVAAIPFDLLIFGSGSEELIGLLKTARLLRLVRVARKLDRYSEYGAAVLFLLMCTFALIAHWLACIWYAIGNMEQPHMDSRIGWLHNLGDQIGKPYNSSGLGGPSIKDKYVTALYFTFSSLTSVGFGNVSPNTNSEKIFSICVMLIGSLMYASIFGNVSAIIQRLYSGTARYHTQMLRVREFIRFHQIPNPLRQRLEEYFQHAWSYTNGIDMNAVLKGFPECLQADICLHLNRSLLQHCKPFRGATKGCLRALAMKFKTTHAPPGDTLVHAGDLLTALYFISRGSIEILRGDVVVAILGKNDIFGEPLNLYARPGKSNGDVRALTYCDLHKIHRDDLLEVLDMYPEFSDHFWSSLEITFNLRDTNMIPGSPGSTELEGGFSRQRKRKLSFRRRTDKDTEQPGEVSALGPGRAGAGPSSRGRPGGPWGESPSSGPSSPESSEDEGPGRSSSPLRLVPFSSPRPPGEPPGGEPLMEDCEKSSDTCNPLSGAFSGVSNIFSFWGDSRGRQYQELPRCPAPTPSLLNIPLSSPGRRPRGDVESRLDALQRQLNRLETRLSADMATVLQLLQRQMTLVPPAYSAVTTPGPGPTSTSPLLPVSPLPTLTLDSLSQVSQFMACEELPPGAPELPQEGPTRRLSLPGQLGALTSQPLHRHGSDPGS

SMILES | hERG blockade
Oc1cc(O)c2c(c1)OC(c1ccc(O)c(O)c1)C(OC1(c3cc(O)c(O)c(O)c3)Oc3cc(O)cc(O)c3C(O)C1O)C2 (stereo not given) | -3.37%
OCCCN=C1CCCCC1 | 13.3%
Cc1[nH]c2ccccc2c1-c1cc(-c2cc(-c3c(C)[nH]c4ccccc34)on2)no1 | -7.59%
Cc1c[n+](=O)c2ccccc2n1[O-] | -5%
NC(N)=NC(N)=Nc1ccc(C(=O)O)cc1 | -11%
CC(C)c1cc(C(F)(F)F)nc(NNc2nc(C(C)C)cc(C(F)(F)F)n2)n1 | 7.39%
CC12CCC(=O)C=C1CCC1C2C(O)CC2(C)C(c3csc(-c4ccccc4)n3)CCC12 (stereo not given) | -6.87%
OCCSCc1ccccc1 | -16.1%
CCCC(c1cc(C(C)(C)C)c(O)cc1C)c1cc(C(C)(C)C)c(O)cc1C | 4.17%
O=C(O)C1(C(=O)O)CCN(S(=O)(=O)c2ccccc2)CC1 | -10%
O=C(O)c1ccc(C(=O)Nc2cccc3ccccc23)c(C(=O)O)c1 | -3.99%
CC1CCN(CC(=O)N2c3ccccc3Sc3cc4ccccc4cc32)CC1 | 14%
NS(=O)(=O)c1cc2c(cc1Cl)=NC(CCC(=O)O)=NS=2(=O)O | -4.14%
OC(CC1CCCCN1)c1ccc2c(c1)oc1ccccc12 (stereo not given) | 4.42%
O=[N+]([O-])c1ccc(C(Nc2ccccc2)c2ccc3cccnc3c2O)cc1 (stereo not given) | 11.2%
O=C(O)c1ccc(Oc2nc3ccccc3s2)cc1 | 1.79%
S=c1nc(-c2nc(=S)[nH]c3c2CCCCCCCCCC3)c2c([nH]1)CCCCCCCCCC2 | 0.0358%
O=C(O)Cc1c[nH]c2ccc(F)cc12 | -3.11%
O=C(O)c1ccncc1.O=C(O)c1ccncc1.[Cl][Pt]([Cl])([Cl])[Cl] | 16.7%
c1ccc(C(CCN2CC3CCC(CC3)C2)c2ccccc2)cc1 | 56.9% (active)
CCOC(=O)C(C)(C)C(O)C(C)C (stereo not given) | 16.9%
Cc1cc(-c2cc(C)c(O)c(C(C)(C)C)c2)cc(C(C)(C)C)c1O | 0.0679%
O=C(NCc1cccs1)OC1CC2CCC1C2 (stereo not given) | -2.2%
O=C(O)CC[P+](c1ccccc1)(c1ccccc1)c1ccccc1 | 19.1%
CC1OC(CC(=O)O)Cc2c1c(O)c1c(O)cc(-c3cc(=O)c4c(=O)c5c(c(=O)c=4c3=O)CC(CC(=O)O)OC5C)c(O)c1c2O (stereo not given) | 14.9%
Fc1cccc(CSc2ncnc3c2ncn3C2CCCS2)c1 (stereo not given) | 12.5%
O=C(O)c1nn(-c2ccc(Cl)cc2)c2c1C(=O)c1ccccc1C2=O | 26% (active)

SMILES | hERG blockade
CC1(C)C2CCC1(CC(=O)O)C(Cl)C2 (stereo not given) | -22.5% (active)
CN(C)CCC=C1c2ccccc2Sc2ccc(Cl)cc21 | 66.2% (active)
CN1CCN(CC(=O)N2c3ccccc3Sc3cc4ccccc4cc32)CC1 | 52.7% (active)
Nc1nc2nc3c(nc2c(=O)[nH]1)CN(c1ccc(C(=O)O)cc1)C3=O | -6.18%
COc1ccc(-c2csc3c2-n2cccc2C3=O)cc1 | 22.6% (active)
O=C(O)c1cc(C(=O)C(=O)c2cc(C(=O)O)c(O)c3ccccc23)c2ccccc2c1O | 18.7%
CCN(CCO)CC1CCCC2CCCCC21 (stereo not given) | -6.41%
CC(=N[O-])C(C)=N[O-].CC(=N[O-])C(C)=N[O-].C[CH-]C(C)O.[Co].c1ccncc1 | -3.56%
NS(=O)(=O)c1ccc(NC(=O)Nc2cccc3ccccc23)cc1 | 0.23%
Cc1cc(N)c2cc(OCCOc3ccc4nc(C)cc(N)c4c3)ccc2n1 | 38.9% (active)
OCCSCc1cc(Cl)cc(Cl)c1O | 6.93%
OCc1ccncc1.OCc1ccncc1.[Cl][Pt]([Cl])([Cl])[Cl] | 1.38%
CN(C)C1C(=O)C(C(=O)NCN2CCCC2)=C(O)C2(O)C(=O)C3=C(O)c4c(O)cccc4C(C)(O)C3CC12 (stereo not given) | 5.47%
Nc1ccc(S(=O)(=O)NCc2nccs2)cc1 | 17.3%
CC(CC(N)C(=O)O)C(=O)O (stereo not given) | 1.62%
Cc1nc([N+](=O)[O-])cn1-c1nc2ccccn2c1[N+](=O)[O-] | -4.23%
C[N+](C)(N)CCC[N+](C)(C)N | -2.4%
COc1cccc2c1C(=N)c1c(O)c3c(c(O)c1C2=O)CC(O)(C(C)=O)CC3OC1CC(N)C(O)C(C)O1 (stereo not given) | 32.2% (active)
Cn1c(=O)c2[nH]c(N=NN3CCN(CCO)CC3)nc2n(C)c1=O | 0.124%
COc1c(O)ccc2c1CN1CCc3cc4c(cc3C1C2)OCO4 (stereo not given) | 22.7% (active)
O=C(O)CSc1ccc(N=C=S)cc1 | 3.98%
CN(C)c1ccc(C(=C2C=CC(=[N+](C)C)C=C2)c2c(O)c(S(=O)(=O)[O-])cc3cc(S(=O)(=O)O)ccc23)cc1 | 8.17%
CCn1c2ccccc2c2nnc(NCCCO)nc21 | -5.84%
c1ccc2c(c1)-c1ccccc1C2N1CC2CCC(CC2)C1 | -7.32%
O=C(Nc1ccc(-c2cn3ccccc3n2)cc1)c1cc(Br)ccc1O | 6.36%
CN(Cc1cc(Cl)cc(Cl)c1O)Cc1c(O)ccc2ccccc12 | 10.9%
OCCNC1c2cc(Cl)ccc2-c2c(Cl)cc(Cl)cc21 (stereo not given) | 46.9% (active)

SMILES | hERG blockade
O=C(O)c1ccccc1CN1CCCC(C(=O)O)C1 (stereo not given) | -4.8%
COc1cc(C(=O)O)c([N+](=O)[O-])c(OC)c1OC | 23.9% (active)
NC(=O)NN=C1CCC(O)CC1CC(=O)O (stereo not given) | 0.91%
O=S(=O)(c1cnccc1N1CCN(CCO)CC1)N1CCCC1 | -8.49%
c1ccc2c[n+](Cc3ccnc4ccccc34)ccc2c1 | 16.2%
CNCC(Cl)=NS(=O)(=O)c1ccc(C)cc1 | 2.08%
CN1CCCCC1CCN1c2ccccc2Sc2ccc(S(C)=O)cc21 (stereo not given) | 16.5%
CCN(CC)CCN1C(=O)c2cccc3cc(N)cc(c23)C1=O | -2.82%
O=C(CON1C(=O)c2ccccc2C1=O)c1ccccc1 | 13.2%
Cc1c(Cl)cc(C(C)(C)C)c(O)c1Cc1c(C)c(Cl)cc(C(C)(C)C)c1O | 0.223%
N=C(N)SCCSC(=N)N | 9.63%
O=CNc1ncn[nH]1 | -3.79%
Cc1ccc(N2CCN(CCC(=O)O)CC2)cc1 | -0.109%
Cc1noc(NC(=O)Nc2ccccc2F)c1C#N | 2.22%
Cc1[nH]c2c(C)ccc(C)c2c1CC(=O)O | -7.4%
Clc1ccccc1C(Nc1cnccn1)Nc1cnccn1 | 21.5% (active)
O=C(O)c1c[nH]c2cc(OCc3ccccc3)ccc2c1=O | 6.26%
O=[N+]([O-])c1ccc2c(c1)S(=O)c1ccccc1-2 (stereo not given) | 13.4%
Nc1ccccc1N=Nc1c(S(=O)(=O)O)cc2cc(S(=O)(=O)O)cc(O)c2c1O | 21.5% (active)
O=C(CSC1=NCCN1)Nc1ccccc1 | 8.84%
O=C(O)c1ccc(C(=O)O)c(C(=O)O)c1.[NH-]C1CCCCC1[NH-].[Pt+2] | 23.7% (active)
O=C1c2ccccc2C(=O)c2c(Nc3cc4c5c(ccc6c7ccc8c9c(cc(Nc%10cccc%11c%10C(=O)c%10ccccc%10C%11=O)c(c3c56)c97)-c3ccccc3C8=O)C(=O)c3ccccc3-4)cccc21 | 34.1% (active)
C[N+](C)(C)c1nc(N)nc2c1ncn2C1OC(CO)C(O)C1O (stereo not given) | 13.1%
NCCCc1c(-c2ccccc2)nc(N)[nH]c1=O | -2.69%
CC(C)C(=O)C(C)(C)CCc1ccccn1 | 1.93%
CC1=CC(C2C(=NO)C=C(C)CC2(C)C)C(O)C(C)(C)C1 (stereo not given) | 2.54%
OCC(O)C(O)C(O)C(O)c1nc2ccc(Cl)cc2[nH]1 (stereo not given) | 3.95%

SMILES | hERG blockade
Clc1ccc(CSCc2ccc(Cl)cc2Cl)c(Cl)c1 | 5.81%
CC(C)(C)c1ccc(CN2CCN(C(c3ccccc3)c3ccc(Cl)cc3)CC2)cc1 (stereo not given) | 23.1% (active)
O=C(O)CCSc1ncnc2nc[nH]c12 | 2.65%
O=C(O)c1[nH]c(=O)[nH]c(=O)c1CN1CCCCC1 | -7.69%
Cc1cc2c(SCc3ccccc3Cl)nc(N)nc2nc1C | -7.31%
NC(N)=NC1C(O)C(O)C(O)C(N=C(N)N)C1O (stereo not given) | -0.537%
Oc1cccnc1CN1CCCCC1 | -6.51%
O=C1CC2OCC=C3CN4CCC5(C(=O)O)C(N1)C2C3CC45 (stereo not given) | -10.2%
CN(CCC(=O)O)S(=O)(=O)c1ccccc1 | -22% (active)
C=CCC(C(=O)O)c1ccccc1 (stereo not given) | -1.33%
CC1(C)OCC(C2OC(On3nnc4ccc(Cl)cc43)C3OC(C)(C)OC23)O1 (stereo not given) | 12.7%
COc1cccc2c1C(=O)c1c(O)c3c(c(O)c1C2=O)CC(O)(C(=O)CO)CC3OC1CC(N)C(O)C(C)O1 (stereo not given) | 3.44%
Nc1c(S(=O)(=O)O)cc(S(=O)(=O)O)c2ccc(N=Nc3ccccc3)c(O)c12 | 11.9%
CC1(CO)C(O)CCC2(C)C1CCC1CC3CC12CCC3(O)COC(=O)CN (stereo not given) | 14.2%
COc1ccc2c(Cl)cc(NC(=S)Nc3ccccc3)nc2c1 | -8.81%
NS(=O)(=O)c1ccc(N=Nc2c(O)c(C(=O)O)cc3ccccc23)cc1 | 22.9% (active)
Cc1cc(C(C)(C)C)cc(CNC2CCCCC2)c1O | -1.49%
Cc1cc(=O)oc2cc(O)c(CN(C)CC(=O)O)cc12 | 0.517%
CC(C)(C)C(=O)C(C(c1ccccc1)N1CCOCC1)N1CCOCC1 (stereo not given) | 18.3%
NC(Cc1cccnn1)C(=O)O (stereo not given) | 5.87%
CCCCNc1nc(SC)nc2nc[nH]c12 | 6.48%
O=C(O)CSc1ccn(Cc2ccccc2)c1 | -5.01%
c1ccc(-c2nnn(CCN3CCCCC3)n2)cc1 | -7.12%
C[N+](C)(C)c1cc2c(nn1)Nc1ccccc1S2 | 43.5% (active)
